Experimental findings from the supplement of paper PMC13380429 are described below.

In the assay the test system is Vero E6 infected with SARS-CoV-2. Briefly: SARS-CoV-2 infection rate relative to infected DMSO; higher = more infection, active = 60 or less. To be noted: 24 h.
Regarding `c1cnc(N2CCN(Cc3ccc4c(c3)OCO4)CC2)nc1` [piribedil] (10 µM), the SARS-CoV-2 infection rate was 98.5% (inactive).

`CN1CCN(c2ccc(Nc3ncc4cc(C#N)c(=O)n(C5CCCC5)c4n3)cc2)CC1` (0.833333 µM): the SARS-CoV-2 infection rate was 104% (inactive).

As to `CCC(Cc1c(I)cc(I)c(N)c1I)C(=O)O` (stereo not drawn) [iopanic-acid] (10 µM), the SARS-CoV-2 infection rate was 116% (inactive).

With `Nc1cccc2c1C(=O)N(C1CCC(=O)NC1=O)C2=O` (stereo not drawn) [pomalidomide] (10 µM), the SARS-CoV-2 infection rate is 108% (inactive).

As to `C[C@]1(COc2ccc(N3CCC(Oc4ccc(OC(F)(F)F)cc4)CC3)cc2)Cn2cc([N+](=O)[O-])nc2O1` [delamanid] (10 µM), the SARS-CoV-2 infection rate was 110% (inactive).

Regarding `CCOC1O[C@H]([C@@H](COCc2ccccc2)OCc2ccccc2)[C@H](OCc2ccccc2)[C@H]1O` (stereo partly drawn) [tribenoside] (10 µM), the SARS-CoV-2 infection rate is 102% (inactive).

Regarding `CCC[C@@]1(CCc2ccccc2)CC(O)=C([C@H](CC)c2cccc(NS(=O)(=O)c3ccc(C(F)(F)F)cn3)c2)C(=O)O1` [tipranavir] (10 µM), the SARS-CoV-2 infection rate was 94.5% (inactive).

Consider `C[C@H]1N=C(N(C)C)N=C(N)N1` [imeglimin] (10 µM), for which the SARS-CoV-2 infection rate is 99% (inactive).
